PubChem BioAssay (NCATS)
Results filed as inconclusive are left out. Activity calls are given as the source filed them. Calls follow the shape of the dose curve; as a rule, active = well fitted inhibition curve with a large enough effect; inconclusive = small, poorly fitted or top-dose-only effect; inactive = flat fitted curve, though single readings scatter.

Experiment: qHTS for Inhibitors of Plasmodium falciparum (HB3) proliferation (AID 504318); also: nearly all actives have a fitted effect of over 60% in size;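 as to activity change, negative = inhibition: 0% = DMSO vehicle and -100% = artemisinin control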
Conditions: P. falciparum HB3 in erythrocytes, SYBR Green DNA, 72 h; series mostly up to 7.21 µM; activity change, negative = inhibition: at the top concentration
From the text: Plasmodium falciparum is a virulent malarial parasite that kills 1-2 million people worldwide each year. Malaria not only inflicts tremendous suffering and morbidity on the human population, but has dramatically influenced the course of civilization with profound sociological and economic implications (Shah, S. 2010). Transmitted by mosquitoes, the sporozoite form of the parasite enters the blood stream to infect hepatocytes, where they become merozoites that infect red blood cells (erythrocytes). Within erythrocytes, merozoites begin a […] cycle of growth and division, after which the parasite is released to infect new red blood cells. Gametocytes, which form within erythrocytes as well, circulate in the bloodstream and are ingested by the mosquito, thereby completing the life cycle (see CDC website). To profile malarial lines for differential chemical responses and to identify inhibitors of malarial growth, an assay that measures P. falciparum growth and replication within erythrocytes was employed. This assay uses a DNA binding fluorescent dye (SYBR Green) to detect parasite DNA following cell lysis. Because mature erythrocytes lack DNA, only Plasmodium-derived DNA is detected. The P. falciparum line cp250, derived from a malarial isolate from Cambodia, (Mu, J., et al. 2010) was added to the panel of lines, Dd2, HB3, 7G8 and GB4 in this study. Laboratory of Assay Development and Screening Technology [ADST] and NIH Chemical Genomics Center [NCGC] Boston University, Chemistry Department, Center for Chemical Methodology and Library Development [CMLD-BU] NIH National Institute of Allergy and Infectious Diseases [NIAID]
ADST Assay Protocol Summary: The 1536-well SYBR Green viability assay was based on the method of Bennett et al (2004) and described previously in 1536-well format (Yuan J., et al. 2009). For screening 3 ul culture medium was dispensed into 1536 well black clear bottom plates (Aurora Biotechnologies) using a Multidrop Combi (Thermo Fisher Scientific Inc.), 23 nL compounds in DMSO were added by a pin transfer (Cleveland, P.H. and Koutz, P.J, 2005) using a pin tool-based delivery system (Kalypsys), and 5 ul of erythrocytes infected with P. falciparum one of five lines (cp250, Dd2, HB3, 7G8 or GB4, 0.3% parasitemia, 2.5% hematocrit final concentration) were added. The plates were incubated at 37C in a humidified incubator in 5% CO2 for 72 h, and 2 ul lysis buffer (20 mM Tris HCl, 10 mM EDTA, 0.16% saponin, 1.6% triton X, 10X SYBR Green I (supplied as 10,000X final concentration by Invitrogen) was added to each well. The plates were mixed for 25 sec with gentle shaking and incubated overnight at room temperature in the dark. The following morning, fluorescence intensity at 485(14) nm excitation and 535(25) nm emission wavelengths was measured on an EnVision (Perkin Elmer) plate reader. Plate reads were normalized relative to the control inhibitor (0.29 uM artemisinin) and vehicle (DMSO) wells present on each plate and then corrected by an algorithm using vehicle-only control plates at the beginning and end of the compound plate stack. References Shah, S. (2010). The Fever: how malaria has ruled humankind for 500,000 years. New York, Sarah Crichton Books. CDC web site, http://www.cdc.gov/malaria/about/biology/index.html Mu, J., Myers, R.A., Jiang, H., Liu, S., Ricklefs, S., Waisberg, M., Chotivanich, K., Wilairatana, P., Krudsood, S., White, N.J., et Plasmodium falciparum genome-wide scans for positive selection, recombination hot spots and resistance to antimalarial drugs Nature Genetics 2010, 42, pp 268-271 Bennett TN, Paguio, M., Gligorijevic, B., Seudieu, C., Kosar, A. D., Davidson, E., and Roepe, P. D. Novel, rapid, and inexpensive cell-based quantification of antimalarial drug efficacy Antimicrobial Agents Chemother. 2004, 48(5): pp 1807-10 Yuan J, Johnson RL, Huang RL, Wichterman J, Jiang HY, Hayton K, Fidock DA, Wellems TE, Inglese J, Austin CP, Su XZ. […]
Potency is read from the fitted curve at half-maximal effect.

Structure (SMILES) | activity change, negative = inhibition | Potency
CCN1C(=O)[C@@H]2[C@H]3[C@H](O)[C@H](O)CC(=NOC[C@@H](O)[C@H]4O[C@@H]5OC(C)(C)O[C@H]5[C@@H]4O)[C@@H]3CC[C@H]2C1=O | -4.85% (inactive) | –
COc1cccc(-c2coc3ccc(Br)cc3c2=O)c1 | -13.7% (inactive) | –
CC(C)OC(=O)CC(NC(=O)OC(C)(C)C)c1ccccc1 (stereo not given) | – | inactive
C[C@@H]1CC[C@H]2C(=O)N(Cc3cccc([N+](=O)[O-])c3)C[C@@H](O)CN2[C@@H]1c1cccc(Br)c1 | -0.0454% (inactive) | –
COC(=O)C(C(=O)OC)C1c2ccccc2C=C(C2CC2)N1C(=O)OC (stereo not given) | – | inactive
COc1cccc(C(CC2=CCCCC2)NC(=O)C(F)(F)F)c1 (stereo not given) | 3.35% (inactive) | –
CC1(C)CC(=O)C2=C(C1)O[C@@]1(CCCCN3C(=O)c4ccccc4C3=O)Cc3ccccc3[C@H]2O1 | – | 1.51 µM (active)
CCN1C(=NCc2cccc(C(F)(F)F)c2)NC(c2cccc(C(F)(F)F)c2)C(C(=O)OC)=C1C (stereo not given) | -12.7% (inactive) | –
COC(=O)NC(CCc1ccccc1)C(C(=O)OC)C(=O)OC (stereo not given) | -3.95% (inactive) | –
COC(=O)C(Cc1cc(Br)c(OC)c(Br)c1O)=NO | -6.68% (inactive) | –
COC(=O)C1=C(C)N(Cc2ccccc2)C(=O)NC1c1ccccc1 (stereo not given) | 5.4% (inactive) | –
COC(=O)[C@H](Cc1ccccc1)NC(=O)O[C@H]1C(=O)c2ccc(OC)cc2O[C@@H]1c1ccc2c(c1)OCO2 | -6.68% (inactive) | –
COC(=O)N[C@@H](c1ccccc1)[C@]1(C(C)=O)CCCC1=O | 0.888% (inactive) | –
COc1cc2c(c(OC)c1)[C@H](C=Cc1ccccc1)[C@@H]([C@H](O)CO)OC2 | -1.48% (inactive) | –
COc1cc2c(cc1OC)[C@@H]1O[C@](CCCCN3C(=O)c4ccccc4C3=O)(C2)Oc2cc(C)n(Cc3ccccc3)c(=O)c21 | – | 1.69 µM (active)
C[C@@H](ON=C1[C@H]2CCn3c(=O)n(-c4ccccc4)c(=O)n3[C@@H]2[C@H](O)[C@@H]2O[C@H]12)c1cn([C@@H]2COC[C@@H]2O)nn1 | -0.846% (inactive) | –
C#CCCCON=C1C[C@@H](O)[C@H](O)[C@H]2[C@@H]3C(=O)N(c4cccc(Oc5ccccc5)c4)C(=O)[C@@H]3CC[C@@H]12 | -2.22% (inactive) | –
COC[C@H]1O[C@@H]2O[C@@H]1[C@@H](C=Cc1ccccc1)C[C@H]2C | 1.07% (inactive) | –
COC(=O)CCCC1=CC2=C(c3ccccc3)C(=O)C(C)(OC(=O)C3CCCC3)C(=O)C2=CN1CCCCO (stereo not given) | – | inactive
CCN1C(N(C)CCOC)=NC(c2cccc(F)c2)C(C(=O)OC)=C1C (stereo not given) | -2.87% (inactive) | –

Structure (SMILES) | activity change, negative = inhibition | Potency
CCN1C(=O)NC(c2ccc(Br)cc2)C(C(C)=O)=C1C (stereo not given) | -5.93% (inactive) | –
COC(=O)C(C(C)=O)[C@@H](NC(=O)OC(C)(C)C)c1ccccc1 (stereo not given in full) | 9.2% (inactive) | –
Cc1cc2c(c(=O)o1)[C@H]1O[C@](c3ccsc3)(Cc3ccccc31)O2 | -4.68% (inactive) | –
COC(=O)[C@]1(CC=Cc2ccccc2)C=C[C@@H](C)[C@H](c2ccccc2Br)N1C(=O)C(F)(F)F | – | 1.9 µM (active)
COC(=O)N[C@H](CC(C)=O)c1ccc2c(c1)OCO2 | 8.93% (inactive) | –
COc1ccc(OC[C@@H]2CC3[C@@H](CC[C@@H](C)[C@H]3c3ccc(Br)cc3)C(=O)O2)cc1 (stereo not given in full) | 2.53% (inactive) | –
CC(=O)OC[C@H]1O[C@H](C#CC(C)(C)C)C=C[C@H]1OC(C)=O | -0.065% (inactive) | –
C[C@H]1C(C(=O)N2CCCC2)=Cc2[nH]c(=O)[nH]c2C=C1c1ccccc1 | 4.87% (inactive) | –
CCC(=O)OC1(C)C(=O)C=C2C=C(c3ccsc3)OC=C2C1=O (stereo not given) | -3.76% (inactive) | –
COCCN1C(=S)NC(c2cccc(F)c2)C(C(=O)OC)=C1C (stereo not given) | -6.5% (inactive) | –
C#CC[C@@]1(C(=O)OC)C=C[C@@H](C)[C@H](c2ccccc2Br)N1C(=O)C(F)(F)F | 2.5% (inactive) | –
C=CCOC(=O)N[C@H](c1ccccc1)C(C(C)=O)C(C)=O | -15.4% (inactive) | –
CCN1C(=NCc2ccco2)N[C@@H](c2ccccc2)[C@H](C(=O)OC)[C@H]1C | 1.68% (inactive) | –
CC(=O)C1=C(C)N(Cc2ccccc2)C(=O)NC1c1cccs1 (stereo not given) | 5.61% (inactive) | –
COC(=O)N[C@@H](c1ccco1)[C@]1(C(C)=O)CCCC1=O | 11.6% (inactive) | –
CCOC(=O)CN1C(=O)NC(c2ccccc2)C(C(C)=O)=C1C (stereo not given) | -7.41% (inactive) | –
CC(=O)OC[C@H]1O[C@H](CC=NOC[C@@H](O)[C@H]2O[C@@H]3OC(C)(C)O[C@H]3[C@@H]2O)C=C[C@H]1OC(C)=O | 6.44% (inactive) | –
C[C@]12C[C@@](C)(C=C1C=Cc1ccc(F)cc1)C(=O)C[C@H]2c1ccc(F)cc1 | – | 1.69 µM (active)
O=C1C2=C(C(=O)c3ccccc31)[C@H]1O[C@](c3ccsc3)(Cc3ccccc31)O2 | – | 1.9 µM (active)
COC(=O)c1nnc(C(=O)NCc2ccccc2)c2[nH]c3ccccc3c12 | -0.13% (inactive) | –
